# Legend:
# [1] = molecular target: T1, Ephrin type-B receptor 1 (Homo sapiens) (UniProt P54762); details: at 10 µM
# T1 sequence (whole entry): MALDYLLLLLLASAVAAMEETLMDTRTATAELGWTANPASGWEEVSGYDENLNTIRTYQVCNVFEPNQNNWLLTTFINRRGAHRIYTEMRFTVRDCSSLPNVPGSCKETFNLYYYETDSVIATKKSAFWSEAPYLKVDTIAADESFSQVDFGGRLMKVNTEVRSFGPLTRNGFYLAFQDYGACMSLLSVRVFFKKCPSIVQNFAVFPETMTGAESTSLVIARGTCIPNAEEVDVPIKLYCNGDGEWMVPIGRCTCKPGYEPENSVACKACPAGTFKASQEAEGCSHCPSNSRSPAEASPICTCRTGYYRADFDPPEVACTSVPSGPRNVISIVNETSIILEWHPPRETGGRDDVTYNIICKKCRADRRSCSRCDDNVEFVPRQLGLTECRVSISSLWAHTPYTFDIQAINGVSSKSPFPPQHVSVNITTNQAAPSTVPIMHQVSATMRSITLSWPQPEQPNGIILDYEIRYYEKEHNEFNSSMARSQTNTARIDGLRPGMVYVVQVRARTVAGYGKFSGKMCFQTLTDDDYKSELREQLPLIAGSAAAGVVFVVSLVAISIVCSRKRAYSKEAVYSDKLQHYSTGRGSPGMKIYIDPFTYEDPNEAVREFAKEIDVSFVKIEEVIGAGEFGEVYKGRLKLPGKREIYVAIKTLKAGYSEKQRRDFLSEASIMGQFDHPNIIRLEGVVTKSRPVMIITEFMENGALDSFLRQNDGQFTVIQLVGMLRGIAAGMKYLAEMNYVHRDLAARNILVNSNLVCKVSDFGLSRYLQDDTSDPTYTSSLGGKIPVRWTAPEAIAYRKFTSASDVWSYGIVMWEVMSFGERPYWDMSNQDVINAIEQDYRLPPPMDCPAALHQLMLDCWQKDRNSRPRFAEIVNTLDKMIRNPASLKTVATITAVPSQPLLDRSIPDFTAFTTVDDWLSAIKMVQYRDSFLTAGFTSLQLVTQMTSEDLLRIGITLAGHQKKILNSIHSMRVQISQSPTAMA
# [2] = molecular target: T2, Ephrin type-B receptor 2 (Homo sapiens) (UniProt P29323); details: at 1 µM
# T2 sequence (whole entry): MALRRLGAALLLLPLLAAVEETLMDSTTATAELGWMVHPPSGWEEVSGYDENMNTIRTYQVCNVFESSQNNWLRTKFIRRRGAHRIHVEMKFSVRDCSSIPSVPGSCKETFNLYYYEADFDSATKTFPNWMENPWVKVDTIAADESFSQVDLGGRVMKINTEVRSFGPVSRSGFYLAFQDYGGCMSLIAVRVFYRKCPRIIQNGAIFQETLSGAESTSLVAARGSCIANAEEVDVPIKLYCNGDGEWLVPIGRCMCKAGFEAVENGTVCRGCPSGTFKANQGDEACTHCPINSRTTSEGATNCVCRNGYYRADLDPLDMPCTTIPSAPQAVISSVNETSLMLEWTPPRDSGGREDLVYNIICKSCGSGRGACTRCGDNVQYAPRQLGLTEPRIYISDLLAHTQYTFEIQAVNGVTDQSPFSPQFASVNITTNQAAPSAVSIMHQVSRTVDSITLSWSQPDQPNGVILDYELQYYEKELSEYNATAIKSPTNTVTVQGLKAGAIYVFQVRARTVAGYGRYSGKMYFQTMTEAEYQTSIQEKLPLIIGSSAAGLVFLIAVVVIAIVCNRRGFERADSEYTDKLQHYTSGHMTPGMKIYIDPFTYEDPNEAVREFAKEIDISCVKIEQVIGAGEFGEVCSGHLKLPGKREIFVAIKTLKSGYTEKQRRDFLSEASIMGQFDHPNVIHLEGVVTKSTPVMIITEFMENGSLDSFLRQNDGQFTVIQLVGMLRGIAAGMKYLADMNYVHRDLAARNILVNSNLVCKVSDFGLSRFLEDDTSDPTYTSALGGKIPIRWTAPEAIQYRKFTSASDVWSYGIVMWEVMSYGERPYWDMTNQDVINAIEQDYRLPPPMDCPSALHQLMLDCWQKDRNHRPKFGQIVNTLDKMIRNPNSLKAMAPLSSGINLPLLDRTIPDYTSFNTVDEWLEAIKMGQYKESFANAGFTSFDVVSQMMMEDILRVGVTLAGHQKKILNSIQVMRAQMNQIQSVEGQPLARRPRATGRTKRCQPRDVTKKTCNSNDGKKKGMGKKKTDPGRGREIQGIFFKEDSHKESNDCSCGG
# [3] = molecular target: T2, Ephrin type-B receptor 2 (Homo sapiens); details: at 10 µM
# [4] = molecular target: T3, Ephrin type-B receptor 3 (Homo sapiens) (UniProt P54753); details: at 1 µM
# T3 sequence (whole entry): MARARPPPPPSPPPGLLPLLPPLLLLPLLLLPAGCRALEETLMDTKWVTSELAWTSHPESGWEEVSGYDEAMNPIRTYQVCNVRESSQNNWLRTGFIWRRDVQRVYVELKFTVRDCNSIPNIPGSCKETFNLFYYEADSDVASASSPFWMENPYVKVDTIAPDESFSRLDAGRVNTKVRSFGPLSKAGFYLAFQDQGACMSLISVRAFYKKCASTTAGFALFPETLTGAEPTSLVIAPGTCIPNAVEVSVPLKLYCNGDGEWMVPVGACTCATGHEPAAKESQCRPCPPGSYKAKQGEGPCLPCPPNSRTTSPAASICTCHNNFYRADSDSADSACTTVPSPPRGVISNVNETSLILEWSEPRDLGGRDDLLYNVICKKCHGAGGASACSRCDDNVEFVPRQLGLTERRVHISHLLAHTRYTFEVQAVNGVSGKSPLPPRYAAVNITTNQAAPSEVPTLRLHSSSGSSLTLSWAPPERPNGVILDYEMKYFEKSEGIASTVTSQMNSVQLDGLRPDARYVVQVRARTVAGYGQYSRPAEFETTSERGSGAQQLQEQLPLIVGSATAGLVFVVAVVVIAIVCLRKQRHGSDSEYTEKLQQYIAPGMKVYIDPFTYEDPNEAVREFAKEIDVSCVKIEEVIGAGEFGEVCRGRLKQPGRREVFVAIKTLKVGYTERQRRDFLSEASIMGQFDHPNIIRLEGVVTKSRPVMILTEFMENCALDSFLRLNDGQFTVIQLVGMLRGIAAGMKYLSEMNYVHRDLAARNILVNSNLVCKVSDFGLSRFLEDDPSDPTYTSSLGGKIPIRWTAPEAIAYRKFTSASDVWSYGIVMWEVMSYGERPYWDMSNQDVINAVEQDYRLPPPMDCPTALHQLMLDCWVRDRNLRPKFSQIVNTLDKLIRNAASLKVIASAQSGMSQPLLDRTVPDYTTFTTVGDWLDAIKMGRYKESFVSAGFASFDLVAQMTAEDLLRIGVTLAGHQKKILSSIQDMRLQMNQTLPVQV
# [5] = molecular target: T3, Ephrin type-B receptor 3 (Homo sapiens); details: at 10 µM
# [6] = molecular target: T4, Ephrin type-B receptor 4 (Homo sapiens) (UniProt P54760); details: at 1 µM
# T4 sequence (whole entry): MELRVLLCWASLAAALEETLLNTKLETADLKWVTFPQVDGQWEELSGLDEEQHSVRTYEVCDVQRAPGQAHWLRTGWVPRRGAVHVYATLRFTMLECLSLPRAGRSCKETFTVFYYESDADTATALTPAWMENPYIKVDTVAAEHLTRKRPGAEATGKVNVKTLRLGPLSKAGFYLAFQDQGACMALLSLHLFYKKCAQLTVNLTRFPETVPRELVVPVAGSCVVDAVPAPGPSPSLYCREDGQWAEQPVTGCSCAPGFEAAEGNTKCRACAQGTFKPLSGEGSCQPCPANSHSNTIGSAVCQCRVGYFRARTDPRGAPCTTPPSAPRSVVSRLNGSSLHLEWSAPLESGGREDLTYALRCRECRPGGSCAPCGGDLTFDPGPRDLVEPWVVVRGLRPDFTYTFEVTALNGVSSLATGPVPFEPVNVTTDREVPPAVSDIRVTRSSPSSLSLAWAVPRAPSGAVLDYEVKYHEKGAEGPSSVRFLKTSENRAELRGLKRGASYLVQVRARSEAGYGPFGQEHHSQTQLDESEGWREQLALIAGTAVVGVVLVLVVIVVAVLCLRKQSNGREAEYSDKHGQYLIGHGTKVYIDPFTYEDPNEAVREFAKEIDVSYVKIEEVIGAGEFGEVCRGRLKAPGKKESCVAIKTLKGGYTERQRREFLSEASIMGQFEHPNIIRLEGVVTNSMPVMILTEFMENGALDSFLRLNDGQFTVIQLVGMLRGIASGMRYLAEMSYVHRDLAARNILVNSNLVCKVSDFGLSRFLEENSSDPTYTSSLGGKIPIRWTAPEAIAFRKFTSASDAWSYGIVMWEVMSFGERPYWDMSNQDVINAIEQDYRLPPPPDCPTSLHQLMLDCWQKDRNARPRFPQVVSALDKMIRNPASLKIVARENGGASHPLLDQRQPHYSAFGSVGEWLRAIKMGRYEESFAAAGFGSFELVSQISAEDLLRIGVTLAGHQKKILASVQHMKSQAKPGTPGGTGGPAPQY
# [7] = molecular target: T4, Ephrin type-B receptor 4 (Homo sapiens); details: at 10 µM
# [8] = molecular target: Receptor tyrosine-protein kinase erbB-4 (Homo sapiens) (UniProt Q15303); details: at 1 µM
# [9] = molecular target: Receptor tyrosine-protein kinase erbB-4 (Homo sapiens) (UniProt Q15303); details: at 10 µM
# [10] = molecular target: Focal adhesion kinase 1 (Homo sapiens) (UniProt Q05397); details: at 1 µM
# Sequence of Focal adhesion kinase 1 (Homo sapiens) (Q05397 2-1052 limits assumed): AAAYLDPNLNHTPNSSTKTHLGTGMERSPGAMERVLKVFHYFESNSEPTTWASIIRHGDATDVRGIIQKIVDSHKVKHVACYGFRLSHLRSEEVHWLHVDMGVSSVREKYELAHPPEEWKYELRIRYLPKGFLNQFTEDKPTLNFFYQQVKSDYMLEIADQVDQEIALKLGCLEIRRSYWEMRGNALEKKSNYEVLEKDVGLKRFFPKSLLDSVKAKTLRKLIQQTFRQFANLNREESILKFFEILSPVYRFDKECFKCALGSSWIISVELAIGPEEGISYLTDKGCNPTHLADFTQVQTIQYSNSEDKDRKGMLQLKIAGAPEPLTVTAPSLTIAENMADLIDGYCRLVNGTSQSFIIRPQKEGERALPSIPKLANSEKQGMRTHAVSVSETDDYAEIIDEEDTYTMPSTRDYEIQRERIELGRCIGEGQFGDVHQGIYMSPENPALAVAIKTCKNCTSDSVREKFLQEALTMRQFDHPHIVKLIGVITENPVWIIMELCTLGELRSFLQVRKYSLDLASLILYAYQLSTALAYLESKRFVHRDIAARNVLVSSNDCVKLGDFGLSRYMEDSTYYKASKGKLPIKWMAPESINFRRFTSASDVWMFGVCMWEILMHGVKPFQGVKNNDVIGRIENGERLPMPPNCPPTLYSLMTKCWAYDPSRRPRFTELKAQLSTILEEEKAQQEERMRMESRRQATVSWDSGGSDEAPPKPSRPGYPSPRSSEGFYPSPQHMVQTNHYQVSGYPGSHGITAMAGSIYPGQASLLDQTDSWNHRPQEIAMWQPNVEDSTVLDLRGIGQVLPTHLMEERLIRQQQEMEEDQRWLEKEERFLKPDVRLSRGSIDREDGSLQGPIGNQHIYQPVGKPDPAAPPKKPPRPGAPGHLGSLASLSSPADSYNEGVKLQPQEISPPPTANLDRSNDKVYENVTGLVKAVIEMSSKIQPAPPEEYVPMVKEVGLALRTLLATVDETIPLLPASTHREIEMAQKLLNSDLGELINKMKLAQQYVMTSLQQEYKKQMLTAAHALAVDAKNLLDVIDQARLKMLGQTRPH
# Sequence of Receptor tyrosine-protein kinase erbB-4 (Homo sapiens) (Q15303 whole entry): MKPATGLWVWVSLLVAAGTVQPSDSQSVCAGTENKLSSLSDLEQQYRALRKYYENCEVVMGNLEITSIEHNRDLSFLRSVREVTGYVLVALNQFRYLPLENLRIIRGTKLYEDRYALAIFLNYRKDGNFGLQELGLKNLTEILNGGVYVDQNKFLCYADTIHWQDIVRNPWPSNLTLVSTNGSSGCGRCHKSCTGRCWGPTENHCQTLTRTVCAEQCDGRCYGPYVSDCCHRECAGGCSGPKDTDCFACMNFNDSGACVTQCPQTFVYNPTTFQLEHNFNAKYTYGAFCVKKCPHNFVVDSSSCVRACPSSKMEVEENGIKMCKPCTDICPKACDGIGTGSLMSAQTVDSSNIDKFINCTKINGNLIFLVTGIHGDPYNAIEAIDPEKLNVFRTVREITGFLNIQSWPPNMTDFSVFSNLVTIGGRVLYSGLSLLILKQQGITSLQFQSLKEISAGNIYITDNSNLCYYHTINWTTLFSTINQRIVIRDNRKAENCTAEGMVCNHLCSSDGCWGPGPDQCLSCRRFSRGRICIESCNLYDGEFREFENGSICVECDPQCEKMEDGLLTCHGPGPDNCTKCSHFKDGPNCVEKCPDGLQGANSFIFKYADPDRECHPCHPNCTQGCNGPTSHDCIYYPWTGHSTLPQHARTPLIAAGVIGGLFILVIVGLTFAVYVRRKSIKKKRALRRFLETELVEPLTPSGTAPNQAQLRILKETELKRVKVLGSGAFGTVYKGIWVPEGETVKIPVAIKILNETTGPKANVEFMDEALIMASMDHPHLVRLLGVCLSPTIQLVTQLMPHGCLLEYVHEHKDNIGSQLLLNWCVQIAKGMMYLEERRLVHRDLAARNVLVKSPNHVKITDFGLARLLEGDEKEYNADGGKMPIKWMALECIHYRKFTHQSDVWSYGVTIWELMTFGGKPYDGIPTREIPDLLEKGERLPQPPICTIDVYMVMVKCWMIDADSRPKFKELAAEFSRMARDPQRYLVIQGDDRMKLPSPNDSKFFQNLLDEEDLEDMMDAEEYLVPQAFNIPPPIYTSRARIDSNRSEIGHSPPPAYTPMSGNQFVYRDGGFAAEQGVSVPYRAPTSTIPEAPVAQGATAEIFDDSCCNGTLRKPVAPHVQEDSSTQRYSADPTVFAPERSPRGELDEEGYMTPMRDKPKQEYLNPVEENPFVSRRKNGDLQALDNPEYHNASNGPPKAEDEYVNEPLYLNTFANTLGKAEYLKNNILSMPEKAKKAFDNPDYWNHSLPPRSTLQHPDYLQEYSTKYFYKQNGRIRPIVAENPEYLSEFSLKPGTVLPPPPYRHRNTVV
structure (smiles),measurement,setting,value
O=c1[nH]c2ccccc2n1C1CCN(Cc2ccc(-c3nc4cc5[nH]cnc5cc4nc3-c3ccccc3)cc2)CC1,residual activity,[1],76%
same,residual activity,[2],119%
same,residual activity,[3],90%
same,residual activity,[4],123% (inactive)
same,residual activity,[5],105%
same,residual activity,[6],109%
same,residual activity,[7],117%
same,residual activity,[8],99%
same,residual activity,[9],61%
same,residual activity,[10],143%

# — ChEMBL document CHEMBL2218924, “A broad activity screen in support of a chemogenomic map for kinase signalling research and drug discovery” (Biochem J, 2013)
